SMILES strings stand for the structures. Among all 2,400 compounds or so, about 20 (0.8%) were called active. The sample as a whole holds a higher share of actives than the screen did. Unmarked numbers belong to inactive results.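 Rule for the calls: active = AC50 no more than ten times the highest tested concentration, or full inhibition at every dose giving a flat fit (cut at about 30 µM in these data); inconclusive = flat fit with activity between 30% and 70%, or poor-quality invalid fit; inactive = AC50 more than ten times the top tested dose.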

The test can be described thus: luciferase-based ADP detection interference – biochemical, luminescence, cell-free, homogeneous, artefact control for GSK-3a inhibitor project, dose response (AID 463205).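 Note: kinase-free counter-screen against the ADP-Glo detection reagents only; potency is for inhibitors that reduce the luminescence signal.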 Particulars: Cell-free ADP-Glo detection reagents, 5 uM ADP.
`Cc1nc2ccccc2n2c(-c3ccccc3)c3c(=O)n(C)c(=O)n(C)c3c12`: the AC50 is more than 30 µM.

As to `CCCOc1ccc(-c2nnc(N)s2)cc1`, the AC50 is more than 30 µM. For `CS(=O)(=O)Nc1ccc(-c2cc(/C=C3\SC(N)=NC3=O)c[nH]c2=O)cc1`, the AC50 was more than 30 µM. In the case of `CCN(CC)C(=O)c1oc2ccc(S(=O)(=O)N3CCCCCC3)cc2c1C`, the AC50 is more than 30 µM. The result for `Cc1cccc2c(N=Nc3ccccc3)c(O)[nH]c12` reads more than 30 µM.

For `CC(C)(C)c1ccc(/C=C2\Oc3cc(O)ccc3C2=O)cc1`, the AC50 was more than 30 µM.

Consider `CCC(C)Nc1nc(N)c([N+](=O)[O-])c(N2CCCCCC2)n1` (configuration not stated), for which the AC50 was more than 30 µM.

Take `Cc1nc2sc3c(c2c(=O)o1)CC(C)(C)OC3`: the AC50 is more than 30 µM. On to `Nc1nonc1-n1nnc(C(=O)N/N=C/c2ccccc2Cl)c1-c1ccccc1`, for which the AC50 is more than 30 µM. On to `CCOC(=O)CC(C#N)c1c[nH]c2ccccc12` (configuration not stated), for which the AC50 is more than 30 µM. On to `N#CC1=C(SCc2ccccc2)NC(=O)CC1c1ccco1` (configuration not stated), for which the AC50 is more than 30 µM. On to `COc1ccccc1NC(=O)CSc1nnc(-c2ccccc2)o1`, for which the AC50 is more than 30 µM. The value for `COc1cc(Br)c(C2C(C#N)=C(N)Oc3n[nH]c(-c4cccnc4)c32)cc1OC` (configuration not stated) was more than 30 µM. The value for `COCCOC(=O)c1[nH]c2c(c1C)C(=O)CC(c1cc(OC)c(OC)c(OC)c1)C2` (configuration not stated) was more than 30 µM; that for `Cc1cccc(/C(N)=N/OC(=O)c2ccc3c(c2)OCO3)c1` was 27.3 µM (active); that for `CCOC(=O)c1nnn(-c2ccc(OC)cc2)c1N` was more than 30 µM. The result for `CC1(C)Cc2cccc(C(=O)NCc3ccco3)c2O1` reads more than 30 µM; that for `C/C(=N\NC(=O)c1nnn(-c2nonc2N)c1-c1ccccc1)c1cccnc1`, more than 30 µM; that for `CC(=O)N1CCN(c2ccccc2NC(=O)c2ccc(-c3cccc([N+](=O)[O-])c3)o2)CC1`, more than 30 µM.

In the case of `O=C(COC(=O)c1cccc(S(=O)(=O)N2CCOCC2)c1)Nc1ncc(Cl)cc1Cl`, the AC50 was more than 30 µM.

With `COc1cc(/C=N/NC(=O)c2cccc(C(=O)N/N=C/c3ccc(O)c(OC)c3)n2)ccc1O`, the AC50 was more than 30 µM. Turning to `C#CCOCCOCCOCCNc1nc(N2CCN(C(=O)CCCCCCCCCCNC(=O)[C@H]([C@@H](C)CC)n3cc(CCCCCN)nn3)CC2)nc(N2CCN(C(=O)CCCCCCCCCCNC(=O)[C@H](CO)n3cc(CCCCCN)nn3)CC2)n1`, the AC50 was more than 30 µM. The value for `O=[N+]([O-])c1cc(S(=O)(=O)N2CCCCC2)ccc1NCCCN1CCOCC1` was more than 30 µM. In the case of `NS(=O)(=O)c1ccc(Nc2nc(-c3ccccc3)cs2)cc1`, the AC50 is more than 30 µM. The result for `C[n+]1cccc(C2C(C#N)=C(N)Oc3c2ccc2ccccc32)c1` (configuration not stated) reads more than 30 µM. The result for `Nc1nc2n(n1)C(c1ccc(F)cc1)CC(c1ccc(F)cc1)N2` (configuration not stated) reads more than 30 µM; that for `CC(=O)Nc1ccc(Nc2ncnc(N)c2[N+](=O)[O-])cc1`, more than 30 µM. Consider `COc1cc(OC)cc(C(=O)O/N=C(\N)c2ccccn2)c1`, for which the AC50 is more than 30 µM. The result for `COc1ccccc1/C=N/NC(=O)c1nnn(-c2nonc2N)c1-c1cccs1` reads more than 30 µM; that for `O=C(Nc1ccccc1C(=O)N1CCOCC1)c1cccnc1`, more than 30 µM.

`Cc1ccc(C)c(N2CC(C(=O)Nc3nccs3)CC2=O)c1` (configuration not stated): the AC50 is more than 30 µM. The result for `CCN1CCN(c2nc(Nc3cccc(F)c3)nc(N)c2[N+](=O)[O-])CC1` reads more than 30 µM; that for `Cc1ccc(NC(=O)CSCc2nc3c(nnn3Cc3ccc(F)cc3)c(=O)[nH]2)c(C)c1`, more than 30 µM. The result for `COc1ccc(S(=O)(=O)Nc2c(C(=O)O)[nH]c3ccc(OC)cc23)cc1` reads more than 30 µM; that for `COC(=O)C1(C#N)C(c2ccccc2)C1(C(=O)OC)C(=O)OC` (configuration not stated), more than 30 µM; that for `Cc1cc(NC(=O)COC(=O)c2cc(S(=O)(=O)N3CCOCC3)ccc2N2CCCCC2)no1`, more than 30 µM. Turning to `O=C(CNC(=O)c1ccccc1)N/N=C/C=C/c1ccccc1`, the AC50 was more than 30 µM. The value for `O=C(c1ccco1)N(Cc1cccc([N+](=O)[O-])c1)c1ccc(Br)cc1` was more than 30 µM; that for `Nc1c(S(=O)(=O)c2ccccc2)nnn1-c1ccccc1` was more than 30 µM. The value for `CCOc1ccc(Nc2nc(N(C)c3ccccc3)nc(N)c2[N+](=O)[O-])cc1` was more than 30 µM; that for `Cc1ccc(OCC(=O)N2CCN(c3nnc(-c4ccccc4)c4ccccc34)CC2)cc1` was more than 30 µM.

Consider `Cc1ccc(S(=O)(=O)N2CCN(CC(=O)N/N=C\c3ccccn3)CC2)cc1`, for which the AC50 was more than 30 µM. Turning to `CCCCN(CC)C(=O)c1oc2ccc(S(=O)(=O)N3CCCC3)cc2c1C`, the AC50 was more than 30 µM. Take `CC(C)c1cc(C(N)=O)c(NC(=O)C2CCC2)s1`: the AC50 was more than 30 µM. The value for `COc1ccccc1NC(=O)Nc1ccccc1Br` was more than 30 µM.

For `CC(/C=N/NC(=O)CSc1nc2ccccc2n1C)=C\c1ccco1`, the AC50 was more than 30 µM. The result for `COc1cccc(/C=N/n2cncn2)c1OCC#N` reads more than 30 µM; that for `Cc1nnc(SCC(=O)N2c3ccccc3CC2C)s1` (configuration not stated), more than 30 µM. The result for `CC(=O)c1sc(NC(=O)CN2C(=O)C3CCCCC3C2=O)nc1-c1ccccc1` (configuration not stated) reads more than 30 µM; that for `O=C(NCCN1CCN(Cc2ccccc2)CC1)Nc1cc(Cl)cc(Cl)c1`, more than 30 µM; that for `COc1ccc(CNc2ccc3cn[nH]c3c2)c(OC)c1OC`, more than 30 µM. The value for `Cc1cc(C)c2[nH]c(O)c(N=Nc3ccc(C(=O)O)cc3)c2c1` was more than 30 µM; that for `COc1cccc(/C=c2\s/c(=C\C(=O)C(C)(C)C)[nH]c2=O)c1` was more than 30 µM.

With `CCOC(=O)c1cnn(C)c1NC(=O)c1ccc(Cl)cc1Cl`, the AC50 was more than 30 µM. The result for `O=C(Nc1cccc(-c2cnc3ccccc3n2)c1)c1ccncc1` reads more than 30 µM; that for `CCOC(=O)c1cnc2c(C)cc(Cl)cc2c1N1CCN(C)CC1`, more than 30 µM; that for `O=C(c1ccc(Cn2cnnn2)cc1)N1CCCC(Nc2ccc(F)cc2)C1` (configuration not stated), more than 30 µM. Turning to `COc1ccc(C(=O)O/N=C(\N)c2ccccn2)c(OC)c1`, the AC50 is more than 30 µM. The value for `O=c1cc(-c2ccsc2)oc2ccccc12` was more than 30 µM; that for `CCN(C(=O)C1CCCN1S(=O)(=O)c1cccc2nsnc12)c1ccccc1` (configuration not stated) was more than 30 µM. The result for `Cc1cccc(NC(=O)CSCc2nc3c(nnn3Cc3ccc(F)cc3)c(=O)[nH]2)c1C` reads more than 30 µM; that for `O=C(COC(=O)c1cccs1)Nc1ccc(Cl)cn1`, more than 30 µM. The result for `CCOC(=O)c1cnc2c(Cl)c(Cl)ccc2c1N1CCN(C)CC1` reads more than 30 µM; that for `O=C1CC(c2cccs2)CC2=C1C(c1ccccc1)n1ncnc1N2` (configuration not stated), more than 30 µM; that for `CN(C)Cc1c(C(=O)N/N=C/C2CC=CCC2)nnn1-c1nonc1N` (configuration not stated), more than 30 µM. Take `COc1c2ccccc2nc2ccccc12`: the AC50 was more than 30 µM. Take `Cc1sc2ncnc(NCCCN3CCCC3=O)c2c1C`: the AC50 is more than 30 µM. The result for `OCc1cn(-c2ccccc2)nn1` reads more than 30 µM.

In the case of `Nc1nc(-c2ccccc2)nc(-c2ccccc2O)n1`, the AC50 is more than 30 µM. The result for `Nc1ncnc2c1ncn2[C@@H]1O[C@H](COS(=O)(=O)O)[C@@H](O)[C@H]1O` reads more than 30 µM; that for `CCOC(=O)/C(C#N)=C/c1cn(CCC(=O)O)nc1-c1cccc(Br)c1`, more than 30 µM. In the case of `Cc1nc2cc(-c3ccccc3)ccc2o1`, the AC50 is more than 30 µM. The value for `CCOc1ccc2ccccc2c1/C=N/n1cncn1` was more than 30 µM; that for `CCc1c(C)c(C#N)c2nc3ccccc3n2c1NCC1CCCO1` (configuration not stated) was more than 30 µM. The value for `Cn1c(N=Nc2ccccc2)nc2ccccc21` was 27.9 µM (active); that for `CCc1cc(C(=O)c2ccc(OC)cc2)c(NC(=O)COCC(=O)O)s1` was more than 30 µM. The result for `COc1ccc(-c2cc(C(=O)N3CCN(c4ccccc4)CC3)no2)cc1OC` reads more than 30 µM; that for `COc1ccc(C2C3(C#N)C(N)=NC(OC)(OC)C23C#N)cc1` (configuration not stated), more than 30 µM.

Turning to `CCOC(=O)c1sc(NC(=O)C2CC2)cc1C`, the AC50 was more than 30 µM.

Turning to `COc1cccc(C(=O)O/N=C(\N)c2ccccn2)c1`, the AC50 was 18.9 µM (active).

With `N#Cc1c(NC(=O)CSc2n[nH]c(N)n2)oc(-c2ccccc2)c1-c1ccccc1`, the AC50 was more than 30 µM. The value for `Cc1ccc(NC(=O)CSc2nnc(-c3ccncc3)o2)cc1` was more than 30 µM; that for `CCOC(=O)c1sc(NC(=O)C2CC2)nc1C` was more than 30 µM. The result for `O=C(c1ccc2c3n(nc2c1)-c1ccc(Cl)cc1CO3)N1CCOCC1` reads more than 30 µM. The value for `COc1cccc(NC(=O)[C@@H]2CCCN2S(=O)(=O)c2cccc3cccnc23)c1` was more than 30 µM. As to `CCCNC(=O)NC(C(=O)OC)C12CC3CC(CC(C3)C1)C2` (configuration not stated), the AC50 was more than 30 µM. The result for `COCCNC(=O)c1ccc(Cn2c(=S)[nH]c3cc4c(cc3c2=O)OCO4)cc1` reads more than 30 µM.

The values are drawn from PubChem BioAssay AID463205 (Broad Institute, 2010).
